The text below walks through data of PubChem BioAssay AID463173 (ICCB-Longwood Screening Facility, Harvard Medical School, 2010).

Out of some 52,000 compounds screened, about 4,300 (8.3%) were called active. Rule as the data show it: active = survival mostly below about 52% (no sharp cut-off); inactive = mostly above about 56%. Shown is part of a subset that was picked to be rich in actives.

The experiment deals with DeltatarO mutant. The experiment in a line: growth inhibition of S. aureus wild type versus tarO mutant, primary screen, teichoic acid synthesis inhibitors, RN4220, OD600 (AID 463173). Conditions: OD600, 18 h, hits give low values, screened at 18.75 µg/mL (by protocol).
Regarding `O=C(O)CCc1nnc2cnc3ccccc3n12`, the survival is 171% (inactive).

For the compound `CCn1c(C(=O)NCc2ccc(OC(C)C)cc2)cc2oc3ccccc3c21`, the survival is 33% (active).

With `CC(C)(C)C1CCc2c(sc(NC(=O)c3ccc(Cl)cc3)c2C(=O)NCc2ccco2)C1` (stereo unspecified), the survival is 86% (inactive).

Consider `COc1ccc(C(=O)N(c2ccc(OC)cc2)S(=O)(=O)c2ccc3c(c2)n(C)c(=O)n3C)cc1`, for which the survival was 84% (inactive).

Take `CC(=O)N1CCCC1c1nc2ccccc2n1Cc1ccccc1C` (stereo unspecified): the survival was 69% (inactive).

Consider `Cc1ccc(C)c(N2CCN(Cc3csc(C)c3C)CC2)c1`, for which the survival is 77% (inactive).

Take `N#Cc1ccccc1NC(=O)c1cccs1`: the survival is 93% (inactive).

Turning to `Cc1sc(NC(=O)COc2ccc(C(C)(C)C)cc2)c(C(=O)OC(C)C)c1C`, the survival is 10% (active).

Consider `COc1cc(Cn2c(=O)sc3ccccc32)ccc1OCCC(C)C`, for which the survival was -2% (active).

`CCCCn1c(=O)c2oc3ccccc3c2n(CC(=O)Nc2cc(C)ccc2C)c1=O`: the survival is 44% (active).

Consider `O=C(CN1C(=O)c2cccc3cccc1c23)N1CCCC1`, for which the survival was 85% (inactive).

Consider `CCCCNC(=O)CSc1nc2cc3c(cc2c(=O)n1Cc1ccc(C(=O)NCCc2ccc(OC)c(OC)c2)cc1)OCO3`, for which the survival is 85% (inactive).

Take `CCc1ccc(C(=O)c2cn(Cc3ccccc3)c3cc(OC)c(OC)cc3c2=O)cc1`: the survival was 58% (inactive).

With `Cc1ccc2c(c1)c(N1CCCC1=O)c(C(=O)Nc1ccc(F)cc1F)n2C`, the survival was 71% (inactive).

In the case of `O=C(Cn1c(=O)nc(-c2ccccc2)c2cc(Cl)ccc21)NCc1ccccc1`, the survival is 83% (inactive).

Consider `CN(C)C(=O)c1ccc(S(=O)(=O)NCc2ccc(Cl)cc2)s1`, for which the survival was 119% (inactive).

For the compound `O=c1c2ccccc2n(Cc2ccccc2F)c(=O)n1-c1cccc(F)c1`, the survival is 68% (inactive).

Regarding `Cc1ccc(S(=O)(=O)c2nc(-c3ccc(F)cc3)oc2N2CCN(c3ccccc3)CC2)cc1`, the survival is 107% (inactive).

With `CCCCN1C(=O)C(O)(CC(=O)c2ccc(CC)cc2)c2cc(Br)ccc21` (stereo unspecified), the survival was 32% (active).

With `COc1ccc(-c2nc(C)c(CCNC(=O)C(=O)Nc3c(C)cccc3C)s2)cc1OC`, the survival is 85% (inactive).

As for `COc1ccc(C(=O)c2sc3nc(-c4ccc(F)cc4)ccc3c2N)cc1`, the survival is 81% (inactive).

Turning to `CN(C)c1ccc(/C=N/c2nc3ccccc3o2)cc1`, the survival was 85% (inactive).

As for `COCCNc1nc(NCc2ccccc2OC)c2cnn(C)c2n1`, the survival was 69% (inactive).

Take `Cc1ccc(C(=O)Nc2c(-c3ccccc3)nc3ccccn23)cc1`: the survival was 40% (active).

On to `Cc1cc2nc(-c3ccc(OCc4ccccc4C)cc3)cc(C(F)(F)F)n2n1`, for which the survival is 13% (active).

For the compound `NC(=O)CSc1nnc(Cn2cnc3ccccc32)o1`, the survival is 79% (inactive).

On to `CC(C)(C)C1CCc2c(sc(NC(=O)Cn3nnc(-c4ccccc4F)n3)c2C#N)C1` (stereo unspecified), for which the survival was 66% (inactive).

For `COc1ccc(C(=O)Nc2ccc3nc4c(c(Nc5ccc(OC)c(OC)c5)c3c2)CCCC4)c(OC)c1`, the survival was 87% (inactive).

Regarding `CCc1ccccc1NC(=O)C1(S(=O)(=O)c2ccc(Cl)cc2)CC1`, the survival was 90% (active).

As for `Cc1ccc(-n2c(=O)[nH]c3cc(C(=O)NCc4ccccc4)ccc3c2=O)cc1`, the survival was 102% (inactive).

In the case of `CC(C)c1ccc(OCC(=O)Nc2cc(-c3ccccc3)no2)cc1`, the survival is 110% (inactive).

As to `CC(=O)Nc1ccc(NC(=O)CCCn2nc(C)c3sc4ccccc4c3c2=O)cc1`, the survival is 83% (inactive).

`COc1ccccc1NC(=O)c1sc2nc(-c3cc4cc(Cl)ccc4oc3=O)[nH]c(=O)c2c1C`: the survival is 45% (active).

Consider `Cc1[nH]c2ccccc2c1SCCNC(=O)c1ccc(F)cc1`, for which the survival is 59% (inactive).

For `COc1ccc(-n2cc(C(=O)NCc3ccccc3)c3ccccc3c2=O)cc1`, the survival is 61% (inactive).

On to `COc1ccc(CNC(=O)CCc2cn(C)c3ccccc23)cc1`, for which the survival is 57% (inactive).

On to `O=C(c1ccc(Cl)cc1)N1CCC(c2nc3ccccc3o2)CC1`, for which the survival is 79% (inactive).

`COc1ccc(OC)c(CC2C(=O)Nc3ccc(Br)cc32)c1` (stereo unspecified): the survival was 72% (inactive).

`CCc1ccc(-c2nn(CC(=O)NC3CCCCC3)c3c2cnc2ccc(C)cc23)cc1`: the survival was 69% (inactive).

In the case of `CN(C)CCCN(C(=O)c1ccc2c(c1)OCCO2)c1nc2ccccc2s1`, the survival is 94% (inactive).

On to `CCN1C(=O)c2ccccc2S(=O)(=O)c2ccc(C(=O)NCc3ccc(C)cc3)cc21`, for which the survival is 61% (inactive).

In the case of `CCCn1c(CCC(=O)Nc2ccc(OCC)cc2)nc2cccnc21`, the survival is 93% (inactive).

For the compound `COc1ccc(CNC(=O)CCCc2nnc3n(CCC(C)C)c(=O)c4sccc4n23)cc1`, the survival is 93% (inactive).

`CCOC(=O)CN1C(=O)N(c2ccc(C)c(C)c2)S(=O)(=O)c2ccccc21`: the survival was 80% (inactive).

For the compound `COC(=O)c1ccccc1NC(=O)Cn1c(CCC(=O)O)ccc1-c1cccs1`, the survival is 54% (inactive).

For the compound `CCOC(=O)c1cc(-c2ccc(OC)c(S(=O)(=O)NC3CCCCC3)c2)on1`, the survival is 89% (inactive).

With `Cc1ccc(S(=O)(=O)c2c(Nc3ccc(C)c(C)c3)sc(C(=O)c3ccc4c(c3)OCO4)c2N)cc1`, the survival is 125% (inactive).

Turning to `CCOc1ccc(CNC(=O)c2cc3ccccn3n2)cc1`, the survival is 52% (active).

For `CCOCCCn1c(SCC(=O)Nc2cc(C)ccc2C)nc2c(oc3ccccc32)c1=O`, the survival is 90% (inactive).

For the compound `CCC(=O)Nc1ccccc1-c1nc2ccccc2n(CC(=O)c2ccc(C)c(C)c2)c1=O`, the survival is 33% (active).

Consider `Cc1ccc(OC(C)C(=O)Nc2nonc2-c2ccc(Br)cc2)cc1C` (stereo unspecified), for which the survival was 66% (inactive).

For the compound `Cc1ccc(S(=O)(=O)CC(=O)Nc2sc3c(c2C#N)CCCC3)cc1`, the survival was 119% (inactive).

As to `O=C(O)Cn1nnnc1SCC(=O)Nc1ccc(F)cc1F`, the survival is 75% (inactive).

`CCCCCSc1nc2sc3c(c2c(=O)n1-c1ccccc1)CCN(C(C)=O)C3`: the survival was 77% (inactive).

`CCOC(=O)c1c(S(=O)(=O)NCC(=O)N(C)Cc2ccccc2)c(C)n(C)c1C`: the survival was 89% (inactive).

Turning to `Cc1ccccc1NC(=O)c1sc2nc(-c3cc4ccccc4oc3=O)[nH]c(=O)c2c1C`, the survival is 52% (inactive).

For the compound `Cc1ccc(-n2nc3c(N4CCC(C(=O)N5CCCCC5)CC4)nnc(C)c3c2C)cc1`, the survival was 85% (inactive).

Consider `CC(C)CCNC(=O)C(=O)Nc1c2c(nn1-c1ccc(Cl)cc1)CSC2`, for which the survival was 86% (inactive).

As to `O=C(Nc1ccc(S(=O)(=O)N2CCCCC2)cc1)C(F)(F)F`, the survival was 58% (active).

Regarding `O=C(C1CCN(S(=O)(=O)c2ccc3c(c2)OCCO3)CC1)N1CCN(c2nc3ccccc3s2)CC1`, the survival is 109% (inactive).

With `CCCNC(=O)CN1C(=O)COc2ccc(S(=O)(=O)N3CCCC3)cc21`, the survival is 86% (inactive).

With `CCOc1ccc(CCNC(c2cccc(Cl)c2)c2nnc(-c3ccccc3)o2)cc1OCC` (stereo unspecified), the survival was 95% (inactive).

As for `COc1ccc(C(=O)c2cn(Cc3ccccc3OC)c3cc4c(cc3c2=O)OCO4)cc1`, the survival was 95% (inactive).

Turning to `CCOc1ccc(NC(=O)CSc2nc3c([nH]c4ccccc43)c(=O)n2-c2cc(C)cc(C)c2)cc1`, the survival is 89% (inactive).

For the compound `COc1ccc(-c2nc(Cn3c(SCc4ccccc4F)nc4cccnc43)c(C)o2)cc1`, the survival was 69% (inactive).

As to `COc1ccccc1NC(=O)c1c(NC(=O)COc2ccccc2)sc2c1CCCCC2`, the survival was 85% (inactive).
